Measurements from PubChem BioAssay (EPA / NIEHS).
Active and inactive are the calls of the source. How the source made its calls: active means hit-call score of the fitted dose curve at least 0.9, where 1 is the maximum; inactive means score below 0.9.

Assays:
Details in all cases: mRNA level, 48 h; actives raise or lower the signal
[1] = read-out: ABC Transporter (ABCC2), ABCC2 (gene 1244); assay: LTEA_HepaRG_ABCC2: Life Technologies and Expression Analysis (LTEA) Assay for ABC Transporter (ABCC2) using HepaRG (AID 2283464)
In short: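 qRT-PCR (TaqMan, Fluidigm array) read-out of ABCC2 mRNA, normalized to three housekeeping genes. Differentiated HepaRG cells were treated 48 h in serum-free induction medium with 8-point half-log series from 100 uM in 0.5% DMSO; curves fitted bidirectionally relative to DMSO.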

[2] = read-out: Broad substrate specificity ATP-binding cassette transporter ABCG2 (Homo sapiens) (UniProt Q9UNQ0); assay: LTEA_HepaRG_ABCG2: Life Technologies and Expression Analysis (LTEA) Assay for ABC Transporter (ABCG2) using HepaRG (AID 2283465)
In short: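 Differentiated HepaRG cells were exposed for 48 h in serum-free induction medium to 8 half-log concentrations, top 100 uM, in 0.5% DMSO. ABCG2 mRNA was measured by qRT-PCR, normalized to ACTB, GAPDH and POLR2A, with bidirectional fitting versus DMSO.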

[3] = read-out: ATP-citrate lyase (ACLY), ACLY (gene 47); assay: LTEA_HepaRG_ACLY: Life Technologies and Expression Analysis (LTEA) Assay for ATP-citrate lyase (ACLY) using HepaRG (AID 2283466)
In short: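 Differentiated HepaRG cells exposed 48 h in serum-free induction medium to eight half-log concentrations up to 100 uM in 0.5% DMSO, duplicates. Transcript measured by Fluidigm TaqMan qRT-PCR, normalized to ACTB, GAPDH, POLR2A; bidirectional fit versus DMSO.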

[4] = read-out: Peroxisomal acyl-coenzyme A oxidase 1 (ACOX1) gene, ACOX1 (gene 51); assay: LTEA_HepaRG_ACOX1: Life Technologies and Expression Analysis (LTEA) Assay for Peroxisomal acyl-coenzyme A oxidase 1 (ACOX1) gene using HepaRG (AID 2283467)
In short: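 HepaRG cells, plated 48 h then switched to serum-free induction medium, were exposed in duplicate for 48 h to 8-point half-log concentrations up to 100 uM in 0.5% DMSO. ACOX1 mRNA was measured by qRT-PCR, normalized to ACTB/GAPDH/POLR2A, and fitted bidirectionally versus DMSO.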

[5] = read-out: Alkaline Phosphatase, Placental (ALPP) gene, ALPP (gene 250); assay: LTEA_HepaRG_ALPP: Life Technologies and Expression Analysis (LTEA) Assay for Alkaline Phosphatase, Placental (ALPP) gene using HepaRG (AID 2283468)
In short: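 qRT-PCR readout of ALPP mRNA (Fluidigm TaqMan), normalized to ACTB/GAPDH/POLR2A, after 48 h chemical exposure of HepaRG cells; 8-point half-log series, top 100 uM, 0.5% DMSO vehicle. Bidirectional curve fit versus DMSO baseline.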

[6] = read-out: Bcl-2 (BAD) gene, BAD (gene 572); assay: LTEA_HepaRG_BAD: Life Technologies and Expression Analysis (LTEA) Assay for Bcl-2 (BAD) gene using HepaRG (AID 2283469)
In short: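 Differentiated HepaRG cells were exposed in duplicate in 0.5% DMSO for 48 h to eight-point half-log concentrations up to 100 uM. BAD mRNA was measured by Fluidigm TaqMan qRT-PCR, normalized to ACTB, GAPDH and POLR2A, and fitted bidirectionally against DMSO.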

[7] = read-out: adenosine kinase (ADK) gene, ADK (gene 132); assay: LTEA_HepaRG_ADK: Life Technologies and Expression Analysis (LTEA) Assay for adenosine kinase (ADK) gene using HepaRG (AID 2283471)
In short: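 ADK expression quantified by qRT-PCR, normalised to three housekeeping genes, after 48 h exposure of HepaRG cells to eight concentrations (top 100 uM, half-log steps, duplicate, 0.5% DMSO). Up- or down-regulation fitted relative to vehicle.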

[8] = read-out: Alpha-fetoprotein (AFP) gene, AFP (gene 174); assay: LTEA_HepaRG_AFP: Life Technologies and Expression Analysis (LTEA) Assay for Alpha-fetoprotein (AFP) gene using HepaRG (AID 2283472)
In short: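 Differentiated human HepaRG cells exposed 48 h in serum-free induction medium, 8-point half-log series from 100 uM in 0.5% DMSO, duplicate. AFP mRNA by qRT-PCR, normalized to ACTB, GAPDH, POLR2A; bidirectional fit vs DMSO.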

BCL2L11 (gene 10018) = assay: LTEA_HepaRG_BCL2L11: Life Technologies and Expression Analysis (LTEA) Assay for Bcl-2 (BCL2L11) gene using HepaRG (AID 2283473)
In short: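 HepaRG, 48 h exposure, 8-pt half-log series from 100 uM in 0.5% DMSO, duplicates; qRT-PCR (Fluidigm TaqMan) for BCL2L11, housekeeping-normalized; bidirectional curve fit relative to DMSO baseline.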

[9] = read-out: Bcl-2 (BAX) gene, BAX (gene 581); assay: LTEA_HepaRG_BAX: Life Technologies and Expression Analysis (LTEA) Assay for Bcl-2 (BAX) gene using HepaRG (AID 2283470)
In short: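 Differentiated HepaRG cells exposed 48 h in serum-free induction medium, eight half-log concentrations from 100 uM, in duplicate, 0.5% DMSO vehicle. BAX mRNA by TaqMan qRT-PCR, normalised to ACTB, GAPDH and POLR2A.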

Measured: AC50

Sequence of Broad substrate specificity ATP-binding cassette transporter ABCG2 (Homo sapiens) (Q9UNQ0 whole entry, looked up): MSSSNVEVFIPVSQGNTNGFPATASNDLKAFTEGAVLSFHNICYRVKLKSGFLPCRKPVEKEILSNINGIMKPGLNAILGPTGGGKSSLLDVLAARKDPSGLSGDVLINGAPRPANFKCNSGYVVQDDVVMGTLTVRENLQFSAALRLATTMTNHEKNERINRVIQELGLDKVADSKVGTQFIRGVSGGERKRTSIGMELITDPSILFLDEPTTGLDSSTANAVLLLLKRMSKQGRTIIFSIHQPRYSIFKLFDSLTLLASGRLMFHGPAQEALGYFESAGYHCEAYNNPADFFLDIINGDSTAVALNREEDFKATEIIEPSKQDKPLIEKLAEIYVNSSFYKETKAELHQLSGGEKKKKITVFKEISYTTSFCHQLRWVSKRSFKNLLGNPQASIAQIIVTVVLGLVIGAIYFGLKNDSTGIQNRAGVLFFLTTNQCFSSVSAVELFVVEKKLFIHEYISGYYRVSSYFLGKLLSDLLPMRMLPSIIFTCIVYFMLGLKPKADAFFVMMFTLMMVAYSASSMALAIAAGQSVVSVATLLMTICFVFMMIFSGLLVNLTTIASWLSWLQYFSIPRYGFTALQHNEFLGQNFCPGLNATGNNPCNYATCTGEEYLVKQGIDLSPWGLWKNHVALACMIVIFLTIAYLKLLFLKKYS

CNCc1ccc(NC(=O)c2c[nH]c3c2C(=O)CCC3)cc1
not listed: [9]
inactive: all other assays above

Cc1[nH]cnc1C[C@H]1CCc2c(C)c3ccccc3n2C1=O
inactive: [2] | [5] | [6] | [7]
active: [1] 31.3 µM | [3] 75.6 µM | [4] 54.4 µM | BCL2L11 (gene 10018) 26.6 µM

O=C(O)c1cccc(N(Cc2cccnc2)c2ccc(OC(F)F)c(OC(F)F)c2)c1
active: [3] 83.3 µM | [5] 79.9 µM
not listed: [9]
inactive: all other assays above

Cc1ccc(N)cc1O
not listed: [9]
inactive: all other assays above

O=C(CCCCCCCCc1cccnc1)N1CCC(C=C(c2ccccc2)c2ccccc2)CC1
inactive: [1] | [3] | [6] | [7]
active: [2] 13.2 µM | [4] 50 µM | [5] 13.7 µM | [8] 24.3 µM | BCL2L11 (gene 10018) 27.3 µM

Nc1ccc(Nc2ccccc2)cc1
active: [5] 50 µM | [6] 11.9 µM | [8] 75.9 µM
not listed: [9]
inactive: all other assays above

CC(C)CCCCCCOC(=O)c1ccc(C(=O)OCCCCCCC(C)C)c(C(=O)OCCCCCCC(C)C)c1
not listed: [6]
inactive: all other assays above

CC1(C)C(=O)N(Br)C(=O)N1Br
not listed: [9]
inactive: all other assays above

Cc1ccc(S(=O)(=O)O)cc1C
not listed: [9]
inactive: all other assays above

COCCOCCOCCOC
not listed: [9]
inactive: all other assays above

CC(C)=CCC/C(C)=C/CO
not listed: [9]
inactive: all other assays above

CC(O)CN(CCN(CC(C)O)CC(C)O)CC(C)O (stereo not drawn)
active: [6] 12.2 µM
not listed: [9]
inactive: all other assays above

Cc1ccc(O)cc1
not listed: [8] | [9]
inactive: all other assays above

CCCCCCCCO
not listed: [9]
inactive: all other assays above

C=CCCCCCCCCC(=O)O
active: [7] 0.00684 µM
not listed: [9]
inactive: all other assays above

Fc1ccccc1[C@@H](F)COC1CCC(Nc2ncnc3[nH]ncc23)CC1 (stereo partly drawn)
active: [1] 65.4 µM | [4] 34.1 µM | [5] 23.1 µM | [7] 50 µM | [8] 27.2 µM
inactive: [2] | [3] | [6] | BCL2L11 (gene 10018)

CCOC(=O)COc1ccc2c(c1)CC(NCC(O)c1cccc(Cl)c1)CC2 (stereo not drawn)
active: [5] 16 µM
not listed: [9]
inactive: all other assays above

O=C(NS(=O)(=O)/C=C/c1ccccc1)c1ccc(F)cc1Cl
active: [1] 4.56 µM | [8] 18.9 µM
not listed: [9]
inactive: all other assays above

CCC(C)(C)C(=O)O[C@H]1C[C@@H](C)C=C2C=C[C@H](C)[C@H](CC[C@@H]3C[C@@H](O)CC(=O)O3)[C@H]21
active: [3] 13.5 µM
not listed: [9]
inactive: all other assays above

C1N2CN3CN1CN(C2)C3
not listed: [9]
inactive: all other assays above

CC(C)=CCC/C(C)=C\CO
not listed: [9]
inactive: all other assays above

COc1cccc(-c2ccc(/C=C\CN3CCCCCC3)cc2Cl)c1
active: [1] 75.4 µM | [2] 37.8 µM | [4] 45.2 µM | [5] 45.2 µM
not listed: [9]
inactive: all other assays above

CCN(C(=O)c1cc(C)cc(OC[C@H](C)Nc2ccncc2)c1)C(C)C
active: [3] 33.8 µM | [4] 20.1 µM | [5] 6.7 µM | [8] 23.7 µM
not listed: [9]
inactive: all other assays above

CNS(=O)(=O)c1cc(C(=O)N2CCC(CCN3C4CCC3CC(n3c(C)nc5ccccc53)C4)(c3cccc(F)c3)CC2)c(Cl)cc1F (stereo not drawn)
active: [2] 17.1 µM | [3] 30.9 µM | [4] 13.3 µM | [5] 14.5 µM | [8] 24.6 µM
inactive: [1] | [6] | [7] | BCL2L11 (gene 10018)

O=C(O)CC(O)C(=O)O (stereo not drawn)
not listed: [9]
inactive: all other assays above

CCCCC(CC)COC(=O)c1ccc(C(=O)OCC(CC)CCCC)cc1 (stereo not drawn)
not listed: [9]
inactive: all other assays above

Cn1c(=O)cc(Oc2ccc(F)cc2F)c2cnc(NCC(C)(C)O)nc21
active: [5] 20.7 µM
not listed: [9]
inactive: all other assays above

CCCC(=O)OCC
not listed: [9]
inactive: all other assays above

CC[C@H]1CC[C@H](NCc2cc3c(cc2OC)[C@H]2C[C@H]2C(=O)N3C)[C@H](c2ccccc2)N1
active: [1] 50 µM | [5] 75.7 µM | [8] 50 µM | BCL2L11 (gene 10018) 31.7 µM
not listed: [9]
inactive: all other assays above

CC[C@H](C)C(=O)O[C@H]1C[C@@H](C)C=C2C=C[C@H](C)[C@H](CC[C@@H]3C[C@@H](O)CC(=O)O3)[C@H]21
active: [3] 14.8 µM
not listed: [9]
inactive: all other assays above
